The source made the active and inactive calls.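 The calls were made as follows: active = CXCR6 mean IC50 below 15 µM, and neither CCR6 nor CXCR5 mean IC50 under five times that; inactive = the rest.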
The molecules below were run against C-X-C chemokine receptor type 5 (Homo sapiens) (UniProt P32302) (assay: antagonist selectivity across CCR6, CXCR5 and CXCR6 – cell-based, CHO-K1 PathHunter beta-arrestin, luminescence, selectivity assay for CXCR6 antagonist project, profiling panel (AID 651601)). Details: antagonist mode, mean of runs.
C-X-C chemokine receptor type 5 (Homo sapiens), sequence (P32302 whole entry, looked up): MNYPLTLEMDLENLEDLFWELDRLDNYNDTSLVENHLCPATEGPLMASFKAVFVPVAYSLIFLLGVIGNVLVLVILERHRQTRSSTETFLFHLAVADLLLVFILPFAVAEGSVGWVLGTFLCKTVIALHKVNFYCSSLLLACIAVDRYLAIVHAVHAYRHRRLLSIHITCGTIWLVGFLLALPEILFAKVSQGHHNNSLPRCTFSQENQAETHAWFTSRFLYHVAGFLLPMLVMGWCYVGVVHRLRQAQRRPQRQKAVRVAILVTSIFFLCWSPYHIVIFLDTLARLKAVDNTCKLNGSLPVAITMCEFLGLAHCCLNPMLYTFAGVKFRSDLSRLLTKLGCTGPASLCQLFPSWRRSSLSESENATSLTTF

outcome, inactive:
O=C(CN1C2CCCC1CC(NC(=O)c1ccccc1)C2)Nc1ccccc1 (stereo unspecified)
O=C(CN1C2CCCC1CC(NC(=O)c1ccccc1)C2)Nc1ccccc1C(F)(F)F (stereo unspecified)
COc1cc(C(=O)NC2CC3CCCC(C2)N3CC(=O)Nc2ccccc2)cc(OC)c1OC (stereo unspecified)
COc1cccc(C(=O)NC2CC3CCCC(C2)N3CC(=O)Nc2ccc(N(C)C)cc2)c1 (stereo unspecified)
CN(C)c1ccc(NC(=O)CN2C3CCCC2CC(NC(=O)c2ccccc2)C3)cc1 (stereo unspecified)
COc1cccc(C(=O)NC2CC3CCCC(C2)N3CC(=O)Nc2ccccc2C(F)(F)F)c1 (stereo unspecified)
